# According to the supplement of paper PMC9262897, “Low-cost anti-mycobacterial drug discovery using engineered E. coli” (Nature Communications, 2022):
# Structures can show the parent of a compound that is named as a salt. ± gives the standard deviation of the averaged measurements.
# Test system: E. coli TESEC Alr+ wild-type control
# Test: growth (OD600 after 10 h); higher = more growth (less inhibition)
# Conditions: compound 0.1 mM; raw OD600 reference: median of DMSO wells 0.49, cell-free background 0.052
# Procedure: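 TESEC Mtb Alr E. coli (ΔaraC ΔtolC ΔentC Δalr ΔdadX, arabinose-inducible Mtb Alr) or the Alr+ wild-type control strain, grown in defined M9-fructose medium without D-alanine in 96-well plates with Prestwick library compounds at 0.1 mM and 1% DMSO. Low Alr induction is 0.1 µM arabinose and high induction is 10 mM arabinose.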
row,Structure (SMILES),growth
1,CC(C)c1ccc2oc3nc(N)c(C(=O)O)cc3c(=O)c2c1 [Amlexanox],0.416 ± 0.015
2,CCC1=C(C)CN(C(=O)NCCc2ccc(S(=O)(=O)NC(=O)N[C@H]3CC[C@H](C)CC3)cc2)C1=O [Glimepiride],0.434 ± 0.034
3,CCOc1ccc2ccccc2c1C(=O)N[C@@H]1C(=O)N2[C@@H]1SC(C)(C)[C@@H]2C(=O)O [Nafcillin sodium salt monohydrate],0.6426 ± 0.0049
4,S=c1[nH]cnc2nc[nH]c12 [Mercaptopurine],0.234 ± 0.018
5,O=C(O)c1cccnc1 [Niacin],0.522 ± 0.086
6,CC(=O)OCC(=O)[C@@]1(O)CC[C@H]2[C@@H]3CCC4=CC(=O)C=C[C@]4(C)[C@@]3(F)[C@@H](O)C[C@@]21C [Isoflupredone acetate],0.422 ± 0.029
7,CCc1oc2ccccc2c1C(=O)c1cc(Br)c(O)c(Br)c1 [Benzbromarone],0.05037 ± 5.8e-05
8,NS(=O)(=O)c1cc(Cl)c(Cl)c(S(N)(=O)=O)c1 [Dichlorphenamide],0.443 ± 0.011
9,O=C(O)[C@H]1/C(=C/CO)O[C@@H]2CC(=O)N21 [Clavulanate potassium salt],0.04737 ± 0.00042
10,COc1ccccc1OCCNCC(O)COc1cccc2[nH]c3ccccc3c12 (centres undefined) [Carvedilol],0.167 ± 0.11
11,CC(=O)N[C@@H](CS)C(=O)O [Acetylcysteine],0.475 ± 0.06
12,CO[C@@]1(NC(=O)C2SC(=C(C(N)=O)C(=O)O)S2)C(=O)N2C(C(=O)O)=C(CSc3nnnn3C)CS[C@@H]21 (some centres undefined) [Cefotetan],0.0443 ± 0.00044
13,CC(=O)O[C@H]1C(=O)[C@@]2(C)[C@H]([C@H](OC(=O)c3ccccc3)[C@]3(O)C[C@H](OC(=O)[C@H](O)[C@@H](NC(=O)c4ccccc4)c4ccccc4)C(C)=C1C3(C)C)[C@]1(OC(C)=O)CO[C@@H]1C[C@@H]2O [Paclitaxel],0.554 ± 0.03
14,Nc1nc(=O)[nH]cc1F [Flucytosine],0.57 ± 0.021
15,CN(C)CCC[C@@]1(c2ccc(F)cc2)OCc2cc(C#N)ccc21 [Escitalopram oxalate],0.435 ± 0.007
16,CCOC(=O)OC(C)OC(=O)[C@@H]1N2C(=O)[C@@H](NC(=O)[C@H](N)c3ccccc3)[C@H]2SC1(C)C (some centres undefined) [Bacampicillin hydrochloride],0.611 ± 0.013
17,CN1CCCN=C1/C=C/c1cccs1 [Pyrantel tartrate],0.458 ± 0.043
18,CN1CCOC(c2ccccc2)c2ccccc2C1 (centres undefined) [Nefopam hydrochloride],0.543 ± 0.081
19,c1ccc2c(CC3=NCCN3)cccc2c1 [Naphazoline hydrochloride],0.549 ± 0.075
20,COc1cc(C)nc(-n2nc(C)cc2OC)n1 [Epirizole],0.493 ± 0.031

row,Structure (SMILES),growth
1,CCc1cccc2c3c([nH]c12)C(CC)(CC(=O)O)OCC3 (centres undefined) [Etodolac],0.415 ± 0.021
2,C[C@]12CC[C@@H]3c4ccc(O)cc4CC[C@H]3[C@@H]1C[C@@H](O)[C@@H]2O [Estriol],0.474 ± 0.021
3,N#Cc1ccc(C(c2ccc(C#N)cc2)n2cncn2)cc1 [Letrozole],0.502 ± 0.046
4,Cc1cc(C2CCCCC2)n(O)c(=O)c1 [Ciclopirox ethanolamine],0.0666 ± 0.0021
5,CC(=O)/N=c1/sc(S(N)(=O)=O)nn1C [Methazolamide],0.438 ± 0.049
6,CC(C)NC[C@H](O)COc1ccc(CC(N)=O)cc1 [(S)-(-)-Atenolol],0.528 ± 0.092
7,COc1cc(OC)c(C(=O)CCCN2CCCC2)c(OC)c1 [Buflomedil hydrochloride],0.642 ± 0.053
8,CCN1CCC[C@H]1CNC(=O)c1c(OC)ccc(Br)c1OC [Remoxipride Hydrochloride],0.588 ± 0.039
9,CN(C)c1nc(N(C)C)nc(N(C)C)n1 [Altretamine],0.618 ± 0.023
10,Nc1ccn([C@@H]2O[C@H](CO)[C@@H](O)[C@@H]2O)c(=O)n1 [Cytarabine],0.552 ± 0.051
11,CC(N)C12CC3CC(CC(C3)C1)C2 (centres undefined) [Rimantadine Hydrochloride],0.583 ± 0.077
12,Cn1c(=O)c2nc[nH]c2n(C)c1=O [Theophylline monohydrate],0.461 ± 0.014
13,O=C(O)c1ccccc1OP(=O)(O)O [Fosfosal],0.561 ± 0.049
14,COC(=O)Nc1nc2cc(C(=O)c3ccccc3)ccc2[nH]1 [Mebendazole],0.588 ± 0.031
15,O=c1[nH]cc(F)c(=O)[nH]1 [5-fluorouracil],0.556 ± 0.066
16,CCc1nn(CCCN2CCN(c3cccc(Cl)c3)CC2)c(=O)n1CCOc1ccccc1 [Nefazodone HCl],0.0504 ± 0.00067
17,COc1cc(NC(C)CCCN)c2ncccc2c1 (centres undefined) [Primaquine diphosphate],0.267 ± 0.025
18,CNS(=O)(=O)Cc1ccc2[nH]cc(CCN(C)C)c2c1 [Sumatriptan succinate],0.441 ± 0.017
19,Cc1ccc(N(CC2=NCCN2)c2cccc(O)c2)cc1 [Phentolamine hydrochloride],0.452 ± 0.0089
